Compound activity as filed in PubChem.
Only some compounds are listed: those with a hit (about 10% of all), similar ones and a draw of the others.
HP1b chromo inh: inhibitors of HP1-beta chromodomain binding to methylated histone tails | P83916 | AlphaScreen HP1-beta / biotin-H3K9me3 peptide binding | Potency, µM (titrated, usually from 114 µM), for the others: top-dose activity change, negative = inhibition, actives largely listed as inhibitors | 0.56% of 390,000 active; also: nearly all actives have a fitted effect of over 70% in size
Target sequence (P83916 whole entry, looked up): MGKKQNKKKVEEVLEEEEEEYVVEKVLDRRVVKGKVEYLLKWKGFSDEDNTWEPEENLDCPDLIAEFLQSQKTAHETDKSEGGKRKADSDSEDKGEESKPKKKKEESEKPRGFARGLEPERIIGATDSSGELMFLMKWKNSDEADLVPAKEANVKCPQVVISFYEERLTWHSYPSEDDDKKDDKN
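HP1-beta protein (50 nM final) preincubated 30 min at room temperature with biotinylated H3(1-18)K9me3 peptide (50 nM) in PBS pH 7.4, 0.01% Tween-20, then compound added for 30 min. AlphaScreen streptavidin donor/nickel chelate acceptor beads (10 ug/mL final), 30 min dark, luminescence read.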
JMJD2A Tudor inh: blocks the human JMJD2A Tudor domain. O75164. AlphaScreen JMJD2A-Tudor / H3K4me3 peptide binding. Potency, µM (highest dose often 114 µM), for the others: at the highest dose activity change, negative = inhibition, actives largely listed as inhibitors. 4.4% of 390,000 active; also: % is scaled to controls: 0 for no effect and ±100 for the full control effect; nearly all actives have a fitted effect of over 50% in size
L3MBTL1 inh: L3MBTL1 (human) inhibition; Q9Y468; AlphaScreen L3MBTL1–H3K9me1 peptide binding; Potency, µM (titrated, usually from 57.1 µM), for inactives: top-dose activity, negative = inhibition, usual class: inhibitors; 0.66% of 230,000 active; also: % is scaled to controls: 0 for no effect and ±100 for the full control effect; nearly all actives have a fitted effect of over 60% in size
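AlphaScreen assay: L3MBTL1 (50 nM final) was preincubated 30 min at room temperature with biotinylated H3(1-15)K9me1 peptide (75 nM final), then 30 min with library compounds; streptavidin donor and nickel chelate acceptor beads (10 ug/mL final) added, 30 min dark.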
G9a inh: blocks human histone lysine methyltransferase G9a. G9a H3K9 monomethylation, AlphaScreen, 2 h. Potency, µM (top dose mostly 102 µM), for the others: at the highest dose activity, negative = inhibition, actives largely listed as inhibitors. Q96KQ7. AID 504332. 8.8% of 350,000 active; also: % is scaled to controls: 0 for no effect and ±100 for the full control effect; nearly all actives have a fitted effect of over 75% in size
Target sequence (Q96KQ7 913-1193 limits assumed): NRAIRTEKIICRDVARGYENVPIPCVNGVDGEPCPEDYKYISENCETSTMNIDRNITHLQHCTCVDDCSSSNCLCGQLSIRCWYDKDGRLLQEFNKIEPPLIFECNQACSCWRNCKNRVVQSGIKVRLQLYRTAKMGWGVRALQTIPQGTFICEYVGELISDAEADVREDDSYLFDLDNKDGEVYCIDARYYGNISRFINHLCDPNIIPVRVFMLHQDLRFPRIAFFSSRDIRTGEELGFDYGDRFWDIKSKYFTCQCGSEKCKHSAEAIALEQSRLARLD
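Readings reflect AlphaScreen signal from monomethyl-H3K9 antibody detection. HMT at 20 nM; substrate b-H3K9 500 nM; cofactor SAM 20 uM; 2 h RT reaction; compounds tested as titrations in qHTS with 15 min preincubation.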
BAZ2B inh: blocks human BAZ2B; AlphaScreen BAZ2B-H3K14Ac peptide displacement; Potency, µM (titrated, usually from 114 µM), for the others: at the highest dose activity change, negative = inhibition, most hits filed as inhibitors; 4.4% of 360,000 active; AID 504333; also: % is scaled to controls: 0 for no effect and ±100 for the full control effect; nearly all actives have a fitted effect of over 60% in size
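AlphaScreen luminescence quantifies BAZ2B engagement of H3K14Ac peptide; the protein and biotinylated peptide are both at 50 nM final, buffer PBS pH 7.4 with 0.01% Tween-20, all steps at room temperature.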
GLS inh: glutaminase GLS (human) inhibition. O94925. GLS enzymatic activity, qHTS titration. Potency, µM (top dose mostly 45.5 µM), inactives show top-dose activity change, negative = inhibition, actives largely listed as inhibitors. 0.21% of 410,000 active. AID 624170; also: % is scaled to controls: 0 for no effect and ±100 for the full control effect
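Human kidney-isoform GLS in 45 mM KH2PO4 pH 8.2, 0.02% Tween-20, with compound, started with 1mM L-Glutamine (added stock). Glutamate oxidase/HRP/Amplex red coupled fluorescence read at start and after 30 min at RT.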
The depositor's hits bear a star; ? = inconclusive; / = no result given; [ ] = remark or other dose. Calls follow the shape of the dose curve; as a rule, active = well fitted curve in the direction sought with a large enough effect; inconclusive = small, poorly fitted or top-dose-only effect, or another doubt; inactive = no such curve, though single readings can be large; an effect the other way counts as inactive or inconclusive. Potency is read from the fitted curve at half-maximal effect.

SMILES	HP1b chromo inh	JMJD2A Tudor inh	L3MBTL1 inh	G9a inh	BAZ2B inh	GLS inh
Cc1[nH]c(=S)c(C#N)c(-c2ccco2)c1C(=O)N(C)C	-24.7%	3.98µM*	-10.6%	3.55µM*	-35.7%	-12.4%
Cc1cccc(NC(=O)CCN2CCN(c3ccccc3F)CC2)c1	45.4%	-19.9%	/	4.4%[59 µM]	4.5%	1.8%
O=C(COC(=O)c1ccc(Br)o1)Nc1nc2ccccc2s1	?	-26.9%	-6.9%	-36.5%[59 µM]	-6.0%	22.6%
CC(=O)N1c2ccc(S(=O)(=O)NCCC(=O)Nc3ccc(Br)c(C)c3)cc2CC1C (stereo not given)	26.3%	-14.7%	/	-0.4%[59 µM]	-11.9%	-1.6%
Cc1cc(=O)[nH]c2nnc(SCc3cccc(C(F)(F)F)c3)n12	54.7%	-11.4%	/	3.6%[59 µM]	?	3.9%
C[n+]1ccc(/C=C/c2ccc3ccccc3c2)cc1	/	/	/	7.08µM*	/	/
COc1cccc(-c2nnc(SCC3CNC(=O)O3)n2-c2ccc(Cl)cc2)c1 (stereo not given)	26.1%	-12.7%	-7.2%	14.1µM*	12.0%	1.4%
COc1ccc(C2Nc3ccc(Cl)cc3C(=O)N2Cc2ccccc2)cc1COc1ccc(NC(C)=O)cc1 (stereo not given)	/	56.2µM*	/	/	/	/
C/C(=N/NC(=O)c1ccco1)c1cccc(NC(=O)c2ccc(C)o2)c1	7.5%	-15.2%	-1.8%	/	0.6%	-2.8%
CC(OCC(O)CN(C)CCOc1ccccc1)c1ccc(Cl)cc1 (stereo not given)	?	3.55µM*	1.6%	?	?	0.0%
CCCCn1c(N)c(N(CC(C)C)C(=O)C(C)SCc2nc3sc(C)c(C)c3c(=O)[nH]2)c(=O)[nH]c1=O (stereo not given)	28.9%	-10.3%	-12.7%	35.5µM*	0.1%	0.1%
Cc1ccc(CN2CCNC(=O)C2CC(=O)N(C)CCc2ccccc2)cc1 (stereo not given)	32.8%	-8.5%	0.1%	-1.4%	-1.2%	16.4%
Cc1ccc(/C=C2/C(=N)N3N=C(CC(=O)N4CCCC4)SC3=NC2=O)cc1	34.0%	-10.4%	/	?	-10.6%	12.6%
O=S(=O)(c1ccccc1)N1CCN(Cc2ccc(Cl)cc2)CC1	45.6%	5.0%	-4.1%	29.1%	3.8%	1.2%
COc1cccc(-c2cc(C(=O)NCc3ccccc3)[nH]n2)c1	-17.1%	-9.9%	/	-4.5%[59 µM]	2.6%	-13.4%
COc1ccc(C2/C(=C(\O)c3cccc(OC)c3)C(=O)C(=O)N2c2ccccn2)cc1 (stereo not given)	28.3%	-17.2%	25.9%	/	2.3%	-6.5%
COC(=O)C(C)Oc1ccc2c(c1)O/C(=C\c1ccco1)C2=O (stereo not given)	-9.2%	50.1µM*	/	11.2µM*	?	-21.2%
Cc1ccc(CNC(=O)CC2Oc3ccc(Cl)cc3NC2=O)cc1 (stereo not given)	2.2%	-20.4%	/	-27.6%[59 µM]	-5.4%	-8.3%
CC1CC(C)(C)Nc2ccc(OC(=O)c3ccco3)cc21 (stereo not given)	-9.3%	?	?	44.7µM*	?	?
Cc1nc(NC(=S)NC(=O)c2ccco2)sc1C(=O)N(C)C	28.3%	-12.0%	/	39.8µM*	-1.0%	3.5%
O=c1[nH]c2ccc(NS(=O)(=O)c3ccc4ccccc4c3)cc2[nH]1	34.5%	7.7%	-1.6%	50.1µM*	-15.4%	14.1%
O=C(NNC(=S)NC(=O)c1cccs1)c1cccnc1	44.8%	-9.1%	3.1%	44.7µM*	9.2%	?
Cc1ccc(S(=O)(=O)N2CCN(c3nc(-c4ncccn4)nc4ccccc34)CC2)cc1	55.9%	?	/	/	/	/
Cn1c(=O)c2c(nc3n2CC(O)CN3c2ccc(O)cc2)n(C)c1=O (stereo not given)	14.9%	-24.0%	-5.0%	79.4µM*	-2.2%	?
CC(C)(CC(=O)OCC(=O)Nc1ccc(F)c(Cl)c1)CC1=NS(=O)(=O)c2ccccc2N1	12.1%	-22.3%	/	6.8%[59 µM]	-14.5%	5.2%
CCOC(=O)c1ccc2c(c1)n(CC)c(/C=C/N(C)c1ccccc1)[n+]2CC	?	-23.3%	7.3%	18.1%[59 µM]	?	-3.7%
O=c1[nH]c(=O)n(-c2ccccc2)c2c1C(C(F)(F)F)(C(F)(F)F)N=C(C1CCCCC1)N2	4.2%	89.1µM*	1.1%	23.2%[59 µM]	-1.8%	-8.8%
Cc1cc(S(=O)(=O)NCc2ccco2)c(C)cc1Cl	33.3%	-15.2%	/	44.7µM*	?	0.6%
